Rango dissoc inh = inhibitors of RanGTP-induced Rango-importin beta complex dissociation | Biochemical FRET Rango-importin beta, RanGTP-induced dissociation | Potency, µM (series often up to 46.1 µM) | AID 540253 | 340,000 tested, 0.071% active; calls by dose curve; also: nearly all actives have a fitted effect of over 45% in size
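Rango (0.1 uM)–importin beta (0.25 uM) complex; RanGTP-RCC1 trigger; 45 min RT; CFP/YFP FRET read.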
EPAC2 ag = agonists of human EPAC2 (RAPGEF4). 360,000 tested, 0.079% active. EPAC2 activation, biochemical qHTS; response scale: 100% = 6.5 mM cAMP response. Potency, µM (series often up to 154 µM), most hits filed as activators. Q8WZA2. AID 720711; also: nearly all actives have a fitted effect of over 50% in size
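Each well held 100 nM EPAC2, 250 nM RAP1B-BODIPY-GDP and 50 uM GDP. Fluorescence, read at 5-min intervals to 30 min, was referenced to a 6.5 mM cAMP positive control.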
EPAC1 agonist = agonists of human EPAC1. EPAC1 agonist qHTS, biochemical assay; response scale: 100% = response to 6.5 mM cAMP. 360,000 tested, 0.073% active. Potency, µM (doses to about 154 µM), actives largely listed as activators; also: nearly all actives have a fitted effect of over 60% in size
Target sequence (O95398 whole entry, looked up): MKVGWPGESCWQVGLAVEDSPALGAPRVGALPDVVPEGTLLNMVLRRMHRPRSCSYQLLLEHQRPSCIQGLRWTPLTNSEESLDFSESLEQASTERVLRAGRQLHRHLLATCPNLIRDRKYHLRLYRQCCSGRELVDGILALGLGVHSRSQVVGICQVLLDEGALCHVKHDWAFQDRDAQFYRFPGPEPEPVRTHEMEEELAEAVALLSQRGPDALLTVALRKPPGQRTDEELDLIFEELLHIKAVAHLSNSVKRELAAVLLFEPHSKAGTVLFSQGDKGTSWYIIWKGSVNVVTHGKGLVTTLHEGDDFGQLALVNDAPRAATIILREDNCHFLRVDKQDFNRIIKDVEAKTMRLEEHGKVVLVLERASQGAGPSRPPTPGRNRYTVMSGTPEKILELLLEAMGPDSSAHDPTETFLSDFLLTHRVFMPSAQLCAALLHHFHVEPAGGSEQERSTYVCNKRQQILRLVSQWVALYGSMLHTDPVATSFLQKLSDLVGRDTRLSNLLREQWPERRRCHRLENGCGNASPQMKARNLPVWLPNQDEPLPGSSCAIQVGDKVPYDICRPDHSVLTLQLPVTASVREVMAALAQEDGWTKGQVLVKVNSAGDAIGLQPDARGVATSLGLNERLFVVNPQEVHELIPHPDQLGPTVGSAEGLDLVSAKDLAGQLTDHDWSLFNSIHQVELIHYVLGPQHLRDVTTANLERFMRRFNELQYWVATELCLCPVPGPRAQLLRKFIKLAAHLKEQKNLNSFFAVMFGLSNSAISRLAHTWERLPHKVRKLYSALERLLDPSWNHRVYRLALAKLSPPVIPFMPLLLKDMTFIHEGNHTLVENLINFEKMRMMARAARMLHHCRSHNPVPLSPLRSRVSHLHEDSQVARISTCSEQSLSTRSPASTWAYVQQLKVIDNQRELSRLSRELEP
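Nucleotide exchange by EPAC1 (100 nM) on Rap1B–BODIPY-GDP (250 nM) in the presence of 50 uM GDP is tracked fluorescently at 480/540 nm over 30 min. Signals are normalized to a 6.5 mM cAMP control.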
EPAC2 antagonist = antagonists of human EPAC2; Potency, µM (doses to about 114 µM), most hits filed as inhibitors; EPAC2 GEF exchange of Rap1B-BODIPY-GDP, fluorescence; 360,000 tested, 0.18% active; Q8WZA2; also: nearly all actives have a fitted effect of over 45% in size
EPAC1 antagonist = EPAC1 (human) antagonism. EPAC1 GEF assay, Rap1b-BODIPY-GDP exchange fluorescence. AID 720709. Potency, µM (titrated, usually from 115 µM), actives largely listed as inhibitors. 360,000 tested, 0.14% active. O95398; also: nearly all actives have a fitted effect of over 50% in size
Rango complex inh = Rango-importin beta binding inhibition; Rango CFP/YFP FRET sensor + importin beta, 45 min; 340,000 tested, 0.031% active; Potency, µM (top dose mostly 92.2 µM); calls by dose curve; also: nearly all actives have a fitted effect of over 15% in size
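Inhibition scored from the CFP 486 nm/YFP 530 nm FRET ratio 45 min after adding 0.125 microM importin beta to 50 nM Rango biosensor preincubated 5 min with compound (room temperature, PBS with DTT, Tween-20, BSA). No-importin wells as positive control.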
Each line names hits and unclear results; the compound was inactive in the other large screens. Most compounds without a hit are left out; they make up all but 0.48% or so of the library. Unless noted, calls follow the shape of the dose curve; as a rule, active = well fitted curve in the direction sought with a large enough effect; inconclusive = small, poorly fitted or top-dose-only effect, or another doubt; inactive = no such curve, though single readings can be large; an effect the other way counts as inactive or inconclusive.

COc1ccc(OC)c(/C=c2\sc3nc(-c4cccs4)nn3c2=O)c1	Rango dissoc inh inconclusive, EPAC2 ag 100µM, EPAC1 agonist 112µM, Rango complex inh inconclusive
CC1(C)CC(=O)C2=C(C1)c1c(ccc3ccccc13)NC2c1ccc(C(=O)O)cc1 (stereo unspecified)	Rango dissoc inh inconclusive, Rango complex inh inconclusive
COc1cccc(CNCCO)c1OCc1ccc(Cl)cc1	none
COc1ccc(N=Nc2nc3ccc(Br)cc3n2C)cc1	Rango dissoc inh inconclusive, EPAC1 agonist 112µM, Rango complex inh inconclusive
O=C(O)c1cc(Cl)ccc1-c1ccc(/C=C/c2cc(C(F)(F)F)[nH]c(=O)n2)o1	Rango dissoc inh inconclusive, EPAC2 ag 100µM, EPAC1 agonist 89µM, Rango complex inh inconclusive
CCc1ccc2c(c1)C(c1ccc([N+](=O)[O-])cc1)=NNC(c1ccc(F)cc1)=N2	Rango dissoc inh 12µM, Rango complex inh inconclusive
CCOc1cccc(CNc2ccc(O)cc2)c1OCc1ccc(Cl)cc1	EPAC2 antagonist 35µM, EPAC1 antagonist 25µM
C=CCOc1ccc(C=NNc2ccc(S(=O)(=O)Nc3ccccc3C(=O)O)cc2[N+](=O)[O-])cc1OC	Rango dissoc inh inconclusive, EPAC2 antagonist inconclusive, EPAC1 antagonist 50µM, Rango complex inh inconclusive
O=C(O)/C=C/C(=O)Nc1cc(F)ccc1F	none
COc1ccc(C=NNc2ccc(S(=O)(=O)Nc3ccccc3C(=O)O)cc2[N+](=O)[O-])c(OC)c1	EPAC1 antagonist 50µM
COc1ccccc1C(=O)Oc1ccc2c(c1)O/C(=C\c1ccncc1)C2=O	Rango dissoc inh inconclusive, EPAC1 agonist 100µM, Rango complex inh inconclusive
COc1cc2nc(N3CCN(c4cc(C)ccc4C)CC3)nc(N)c2cc1OC	none
COc1cc2nc(N3CCNCC3)nc(N)c2cc1OC	EPAC2 antagonist 32µM, EPAC1 antagonist inconclusive
CC1(C)N([O-])c2cc([N+](=O)[O-])ccc2[N+]1=O	EPAC2 antagonist inconclusive, EPAC1 antagonist 71µM
COc1ccc(-c2cc3ccccc3c(=O)o2)cc1	none (no result: Rango dissoc inh, Rango complex inh)
Cc1ccc(NCc2ccccc2OCc2ccccc2F)cc1	none
O=C(O)c1ccccc1-c1ccc(/C=C/c2cc(C(F)(F)F)[nH]c(=O)n2)o1	Rango dissoc inh inconclusive, EPAC2 ag 100µM, EPAC1 agonist 56µM, Rango complex inh inconclusive
COC(=O)[C@H](NC(=O)c1cc(-c2ccccc2)sc1N)C(C)C	none (no result: Rango dissoc inh, Rango complex inh)
O=C(O)c1ccccc1-c1ccc(C=c2sc3nc4cc(Br)cnc4n3c2=O)o1	EPAC1 antagonist inconclusive (no result: Rango dissoc inh, Rango complex inh)
Cc1nc(S/C(=C/c2ccc(-c3cc(Cl)ccc3C)o2)C(=O)O)n[nH]1	Rango dissoc inh inconclusive, EPAC2 antagonist inconclusive, Rango complex inh inconclusive
O=C(Oc1ccc2c(c1)O/C(=C\c1ccncc1)C2=O)c1cccs1	Rango dissoc inh inconclusive, Rango complex inh inconclusive
Cc1cccc(C)c1OC(=O)c1ccccc1	EPAC2 antagonist 50µM
CCOc1ccc(Cl)cc1-c1cc(C(=O)NCc2ccccc2OC)[nH]n1	none (no result: Rango dissoc inh, Rango complex inh)
O=S(=O)(Nc1ccccc1OC(F)F)c1ccc(S(=O)(=O)N2CCCC2)cc1	none
COc1ccc(/C=N/N=C2/CC(C)(C)Cc3n[nH]c(=O)cc32)cc1	Rango dissoc inh inconclusive, Rango complex inh inconclusive
CCN(CCn1cccn1)Cc1c(C(=O)N2CCCCCCC2)nc2ccc(Cl)cn12	EPAC1 antagonist 22µM
Cc1ccc2oc(=O)c(/C=C(\O)CC(C)C)nc2c1	Rango dissoc inh inconclusive, Rango complex inh inconclusive
O=[N+]([O-])c1ccc(Nc2ccccc2)c2nonc12	none
COc1ccc(NC(=O)CCN2C(=O)c3ccncc3C2=O)cc1OC	none
Oc1ccc(NCc2ccccc2OCc2ccccc2F)cc1	EPAC1 antagonist 79µM
CC(=O)Oc1ccc2c(c1)O/C(=C\c1ccncc1)C2=O	Rango dissoc inh inconclusive, EPAC2 ag inconclusive, EPAC1 agonist 89µM, Rango complex inh inconclusive
Oc1ccc(NCc2ccc(OCc3ccccc3)cc2)cc1	EPAC1 antagonist inconclusive
CCOc1cc(CNc2ccc(O)cc2)ccc1OCc1ccc(Cl)cc1Cl	EPAC2 antagonist 35µM, EPAC1 antagonist inconclusive
CN(C)c1ccc(-c2cc3ccccc3c(=O)o2)cc1	Rango dissoc inh inconclusive, EPAC2 ag 100µM, Rango complex inh inconclusive
C/C(O)=C\c1nc2ccccc2oc1=O	Rango complex inh inconclusive
O=c1oc2ccc(Cl)cc2nc1/C=C(\O)c1cccs1	EPAC2 ag 100µM, Rango complex inh inconclusive
CCOc1ccc(C=NNc2ccc(S(=O)(=O)Nc3ccccc3C(=O)O)cc2[N+](=O)[O-])cc1	EPAC1 antagonist inconclusive, Rango complex inh inconclusive
O=C(NCc1ccccc1)C(c1ccccc1F)n1c(=O)c(-c2cc3ccccc3[nH]2)nc2ccccc21 (stereo unspecified)	none (no result: Rango dissoc inh, Rango complex inh)
O=C(O)c1ccccc1NS(=O)(=O)c1ccc(NN=Cc2ccccc2F)c([N+](=O)[O-])c1	EPAC2 antagonist inconclusive, EPAC1 antagonist inconclusive, Rango complex inh inconclusive
COc1ccc(-c2ccc(-c3noc(-c4ccccc4)n3)c(OC)n2)cc1	Rango dissoc inh 2.1µM, Rango complex inh inconclusive
Cc1ccc2oc(=O)c(/C=C(\O)c3ccccc3)nc2c1	Rango dissoc inh inconclusive, EPAC2 ag 89µM, Rango complex inh inconclusive
CN(C)c1ccc(/C=C/C(=O)c2cccc(Br)c2)cc1	Rango dissoc inh inconclusive, EPAC2 ag 100µM, EPAC1 agonist 100µM, Rango complex inh inconclusive
CC1(C(=O)NCc2ccccc2)CCC(=O)N1CCOc1ccccc1 (stereo unspecified)	none (no result: Rango dissoc inh, Rango complex inh)
COc1ccc(NS(=O)(=O)c2ccc(O)c(NC(=O)c3cc4c(C)nn(-c5ccc(F)cc5)c4s3)c2)cc1	EPAC1 antagonist 50µM
CN(C)c1ccc(C(=O)/C=C/c2cccnc2)cc1	none
CCc1ccc(CNc2ccc(O)cc2)cc1	EPAC1 antagonist 8.9µM
O=c1[nH]c2ccccc2nc1/C=C(\O)c1cccs1	Rango dissoc inh inconclusive, EPAC2 ag inconclusive, EPAC1 agonist 100µM, Rango complex inh inconclusive
O=[N+]([O-])c1ccc(Sc2cccc[n+]2[O-])c2nonc12	EPAC2 antagonist 56µM, EPAC1 antagonist 35µM
CCOc1ccccc1CNc1ccc(O)cc1	EPAC1 antagonist 4.5µM
CC1(C)CC(=O)C2=C(C1)c1c(ccc3ccccc13)NC2c1cc([N+](=O)[O-])cc([N+](=O)[O-])c1O (stereo unspecified)	EPAC2 antagonist 79µM, EPAC1 antagonist 32µM
COc1cc(C=C2C(=O)C=CC2=O)ccc1O	EPAC1 antagonist inconclusive (no result: Rango dissoc inh, Rango complex inh)
O=C(OC1CC2CC1[C@H]1CCCCN1C2=O)N1CCCCC1 (stereo partly specified)	none (no result: Rango dissoc inh, Rango complex inh)
Cc1ccc2oc(=O)c(/C=C(\O)c3cccs3)nc2c1	Rango dissoc inh inconclusive, EPAC2 ag 63µM, Rango complex inh inconclusive
